{"source": "PubChem BioAssay (NCATS)", "note": "Results filed as inconclusive are left out. A number with no mark means an inactive call. The source made the active and inactive calls. Calls follow the shape of the dose curve; as a rule, active = well fitted inhibition curve with a large enough effect; inconclusive = small, poorly fitted or top-dose-only effect; inactive = flat fitted curve, though single readings scatter. % is scaled to controls: 0 for no effect and ±100 for the full control effect.", "data": [{"assay": "P-glycoprotein substrates identified in KB-8-5-11 adenocarcinoma cell line, qHTS therapeutic library screen (AID 1346987); also: nearly all actives have a fitted effect of over 65% in size", "conditions": "KB-8-5-11 (P-gp overexpressing) viability, CellTiter-Glo, 72 h; series mostly up to 44.5 µM; activity change, negative = cytotoxicity: at the top concentration", "outline": "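Steps: plate 500 KB-8-5-11 cells/well in DMEM + 10% FCS (colchicine removed); pin compounds in dose-response; incubate 72 h, 37 degree C, 5% CO2; add CellTiter-Glo, 5 min; read luminescence.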", "values": [{"smiles": "CC1CCC2(C(=O)OC3OC(CO)C(O)C(O)C3O)CCC3(C)C(=CCC4C5(C)CC(O)C(O)C(C)(C(=O)O)C5CCC43C)C2C1(C)O", "note": "(centres undefined)", "activity change, negative = cytotoxicity": "0.228% [at 17.3 µM]"}, {"smiles": "CC1=CCC2C(C)(CO)CCCC2(CO)C1CO", "note": "(centres undefined)", "outcome": "inactive"}, {"smiles": "COC(=O)CC1(O)C(=O)Nc2ccccc21", "note": "(centres undefined)", "outcome": "inactive"}, {"smiles": "CC(=O)O[C@@H]1[C@H](O[C@@H]2O[C@H](CO)[C@@H](O)[C@H](O)[C@H]2O)[C@@H](O[C@@H]2O[C@@H](C)[C@H](O)[C@@H](O[C@@H]3O[C@H](CO)[C@@H](O)[C@H](O)[C@H]3O)[C@H]2O)[C@H](OC(=O)C23CCC4(C)C(=CCC5C6(C)CC(O)C(O[C@@H]7O[C@H](C(=O)O)[C@@H](O)[C@H](O)[C@H]7O)C(C)(C(=O)O)C6CCC54C)C2CC(C)(C)CC3O)O[C@@H]1C", "note": "(some centres undefined)", "outcome": "inactive [at 9.29 µM]"}, {"smiles": "CCCCC(CC)COC(=O)CC(C(=O)OCC(CC)CCCC)S(=O)(=O)O", "note": "(centres undefined)", "Potency": "inactive"}, {"smiles": "O=C(/C=C/c1ccc(O)c(O)c1)OCc1ccccc1O[C@@H]1O[C@H](CO)[C@@H](O)[C@H](O)[C@H]1O", "activity change, negative = cytotoxicity": "5.44% [at 17.3 µM]"}, {"smiles": "O=C(OCC12OC1C=CC(OC(=O)c1ccccc1)C2O)c1ccccc1", "note": "(centres undefined)", "activity change, negative = cytotoxicity": "5.62%"}, {"smiles": "CC1CCC2C(C)(C)C(O)CCC2(C)C12Cc1c(O)cc3c(c1O2)CN=C3N", "note": "(centres undefined)", "activity change, negative = cytotoxicity": "7.64%"}, {"smiles": "C[C@@H]1CCC2C(C)(C)[C@H](O)CC[C@]2(C)[C@@]12Cc1c(O)cc3c(c1O2)CN(CCO)C3=O", "note": "(some centres undefined)", "outcome": "inactive [at 17.3 µM]"}, {"smiles": "O=C1C[C@@H](c2ccc(O)cc2)Oc2cc(O)ccc21", "outcome": "inactive"}, {"smiles": "C[C@@H]1O[C@@H](O[C@H]2[C@H](O[C@H]3CC[C@@]4(C)C(CC[C@]5(C)C4CC=C4C6CC(C)(C)CC[C@]6(C(=O)O[C@@H]6O[C@H](CO[C@@H]7O[C@H](CO)[C@@H](O[C@@H]8O[C@@H](C)[C@H](O)[C@@H](O)[C@H]8O)[C@H](O)[C@H]7O)[C@@H](O)[C@H](O)[C@H]6O)CC[C@]45C)[C@]3(C)CO)OC[C@H](O)[C@@H]2O)[C@H](O)[C@H](O)[C@H]1O", "note": "(some centres undefined)", "outcome": "inactive [at 9.29 µM]"}, {"smiles": "COC(=O)C1=COC(OC2OC(CO)C(O)C(O)C2O)C2C1CC(OC(=O)C(O)CC(=O)O)C2C", "note": "(centres undefined)", "outcome": "inactive [at 17.3 µM]"}, {"smiles": "COc1ccccc1-n1c(SCC(=O)Nc2nc3ccc(C)cc3s2)nc2c(c1=O)SCC2", "activity change, negative = cytotoxicity": "-3.59% [at 17.3 µM]"}, {"smiles": "CC1CC(O)CC(C)(C)C1(O)CCO", "note": "(centres undefined)", "outcome": "inactive [at 93.4 µM]"}, {"smiles": "COc1cc([C@@H]2c3cc4c(cc3[C@@H](O[C@@H]3O[C@@H]5CO[C@@H](C)O[C@H]5[C@H](O)[C@H]3O)[C@H]3COC(=O)[C@H]23)OCO4)cc(OC)c1O", "activity change, negative = cytotoxicity": "-20.2%"}, {"smiles": "CC1(C)CCC[C@@]2(C)[C@H]1[C@H](O)C=C1COC(=O)[C@@]12O", "outcome": "inactive"}, {"smiles": "O=C(CCCCc1ccc2ccccc2c1)C(F)(F)F", "activity change, negative = cytotoxicity": "1.14% [at 93.4 µM]"}, {"smiles": "COc1cccc(-n2nc(C(=O)O)cc2-c2ccc(C3CCCCC3)c(Cl)c2)c1", "outcome": "inactive"}, {"smiles": "C[C@H]1[C@H](C)CC[C@]2(C(=O)O[C@@H]3O[C@H](CO)[C@@H](O)[C@H](O)[C@H]3O)CC[C@]3(C(=O)O)C(=CCC4[C@@]5(C)CC[C@H](O[C@@H]6O[C@H](CO)[C@@H](O)[C@H](O)[C@H]6O)C(C)(C)C5CC[C@]43C)[C@H]12", "note": "(some centres undefined)", "outcome": "inactive [at 9.29 µM]"}, {"smiles": "CN1CCC(c2c[nH]c3ccc(NC(=O)c4ccc(F)cc4)cc23)CC1", "outcome": "inactive"}, {"smiles": "C=C1CCC2[C@@](C)(C=O)CCC[C@]2(C)[C@H]1CC/C(C)=C/CO", "note": "(some centres undefined)", "activity change, negative = cytotoxicity": "0.557%"}, {"smiles": "CCCCCCCC/C=C\\CCCCCCCC(=O)O", "activity change, negative = cytotoxicity": "-2.14%"}, {"smiles": "CCOc1nc2cccc(C(=O)OCc3oc(=O)oc3C)c2n1Cc1ccc(-c2ccccc2-c2noc(O)n2)cc1", "activity change, negative = cytotoxicity": "3.72%"}, {"smiles": "CCNC(=O)[C@H]1O[C@H](n2cnc3c(NCC(c4ccccc4)c4ccccc4)nc(C(=O)NCCNC(=O)NC4CCN(c5ccccn5)CC4)nc32)[C@H](O)[C@@H]1O", "outcome": "inactive"}, {"smiles": "Cc1c(CN(C)C(=O)/C=C/c2cnc3c(c2)CCC(=O)N3)oc2ccccc12", "activity change, negative = cytotoxicity": "-15.7%"}, {"smiles": "O=C(NC[C@H](O)CN1CCc2ccccc2C1)c1cc(NC2COC2)ncn1", "activity change, negative = cytotoxicity": "1.23%"}, {"smiles": "COC(=O)C1=CO[C@@H](O[C@@H]2O[C@H](CO[C@@H]3O[C@H](COC(=O)/C=C/c4ccc(O)cc4)[C@@H](O)[C@H](O)[C@H]3O)[C@@H](O)[C@H](O)[C@H]2O)[C@@H]2C(CO)=CC[C@H]12", "outcome": "inactive [at 17.3 µM]"}, {"smiles": "C/C(=C/CO)CC[C@@H]1[C@@]2(C)CCC[C@](C)(C(=O)O)C2CC[C@@]1(C)O", "note": "(some centres undefined)", "activity change, negative = cytotoxicity": "9.82%"}, {"smiles": "CC(=O)OCC(=O)[C@@]1(O)CC[C@H]2[C@@H]3C[C@H](C)C4=CC(=O)C=C[C@]4(C)[C@H]3[C@@H](O)C[C@@]21C", "activity change, negative = cytotoxicity": "-7.82%"}]}]}
